Results taken from PubChem BioAssay AID1851 (National Center for Advancing Translational Sciences (NCATS), 2009).
Where “and” joins values, the source holds several entries; their conditions need not be identical. Equal values may be shown once. About 2,600 (16%) of roughly 16,000 compounds were called active. Roughly 20% stayed inconclusive and do not appear here. The call rests on the fitted dose curve; in most records, active means well fitted curve in the direction sought with a large enough effect; inconclusive means small, poorly fitted or top-dose-only effect, or effect the other way; inactive means no such curve, though single readings can be large or run the other way. These entries were drawn from the full list.

The molecules below were run against Cytochrome P450 2D6 (Homo sapiens) (UniProt P10635) (assay: Cytochrome panel assay with activity outcomes). Details: recombinant CYP, pro-luciferin dealkylation, luminescence, p450-cyp2d6; series mostly up to 57.1 µM; activity, negative = inhibition: at the top concentration.
On the % scale 0 is the no-effect control and ±100 the full control effect.

Chain of Cytochrome P450 2D6 (Homo sapiens) (P10635 whole entry, looked up): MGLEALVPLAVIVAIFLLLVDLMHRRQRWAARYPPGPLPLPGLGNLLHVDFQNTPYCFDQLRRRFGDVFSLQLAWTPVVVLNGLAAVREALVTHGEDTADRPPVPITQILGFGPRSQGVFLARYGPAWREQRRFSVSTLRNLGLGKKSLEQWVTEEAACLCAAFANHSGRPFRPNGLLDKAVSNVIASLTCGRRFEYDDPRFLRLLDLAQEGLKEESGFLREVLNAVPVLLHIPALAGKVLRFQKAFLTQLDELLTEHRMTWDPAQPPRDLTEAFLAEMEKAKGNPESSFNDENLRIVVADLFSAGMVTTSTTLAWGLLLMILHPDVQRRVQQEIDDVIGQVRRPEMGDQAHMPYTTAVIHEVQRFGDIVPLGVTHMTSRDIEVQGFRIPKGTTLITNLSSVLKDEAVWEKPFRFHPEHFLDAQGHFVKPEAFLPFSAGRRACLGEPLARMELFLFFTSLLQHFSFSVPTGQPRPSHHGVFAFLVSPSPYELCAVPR

| Structure (SMILES) | activity, negative = inhibition | AC50 |
| --- | --- | --- |
| C[C@H]1/C=C\CC(=O)OC[C@H](C)C(=O)N2CCC[C@@H]2C(=O)OC1 | -8.94% [at 11.4 µM] (inactive) |  |
| CS(=O)(=O)N1CCC[C@@]2(CCN(c3ccncc3)C2)C1 | -1.64% (inactive) |  |
| O=C(/C=C/c1ccccc1)N1CCN(Cc2nc3ccccc3c(=O)[nH]2)CC1 | -21.2% (inactive) |  |
| CCN1C(=O)[C@H]2[C@@H]3[C@H](O)[C@H](O)CC(=O)[C@H]3CC[C@H]2C1=O | 1.18% [at 11.4 µM] (inactive) and 0.815% [at 11.4 µM] (inactive) |  |
| Cc1ccccc1-c1nc(N(C)Cc2ccco2)c2ccccc2n1 |  | 3160 nM (active) |
| COC(=O)Cn1cnc(=O)c(C#N)c1/C=C/N(C)C | 3.9% (inactive) |  |
| O=C(O)CCCSc1nc2ccccc2s1 | -8.66% [at 11.4 µM] (inactive) |  |
| CCCCN1C2=NCCCN2c2ccccc21 |  | 5010 nM (active) |
| C[C@@H]1CCCN(C[C@@H](O)CN2CCCc3ccccc32)C1 |  | 1580 nM (active) |
| CCCc1cc(=O)[nH]c(=S)[nH]1 | 8.48% [at 25.6 µM] (inactive) |  |
| FC(F)(F)c1nc2ccccc2nc1N/N=C/c1ccc(Cl)cc1 |  | 631 nM (active) |
| c1ncc(-c2ccc3c(c2)OCO3)c(NCCc2cnc[nH]2)n1 |  | 2510 nM (active) |
| CCN(CC)C(=O)CSc1nc(O)cc(=O)n1CC | -3.51% (inactive) |  |
| Cn1cccc1C(=O)N1CCC[C@@]2(CCN(c3ccccc3)C2)C1 | -18.6% (inactive) |  |
| CSc1nnc(-c2cc3c(-c4ccccc4)nn(C)c3s2)n1C | 0.173% (inactive) |  |
| CCOC(=O)N1CCN(C(=O)C(C)SCc2ccccc2)CC1 (centres undefined) | -25.5% (inactive) |  |
| CN(C)c1ccc(-c2noc(C3CCN(S(=O)(=O)c4cccc(C(=O)O)c4)CC3)n2)cc1 | 5.68% (inactive) |  |
| Cc1ccc(S(=O)(=O)NC(=O)CSc2nc3ccccc3s2)cc1 | -17.9% (inactive) |  |
| Cc1ccc2c(c1)/C(=N/OC(=O)c1ccc(F)cc1)CCS2 | -8.38% (inactive) |  |
| O=C(NNC(=O)c1cc2cc3ccccc3nc2s1)c1cccc(C(F)(F)F)c1 | 5.7% (inactive) |  |

| Structure (SMILES) | activity, negative = inhibition | AC50 |
| --- | --- | --- |
| CC(C)(C)c1ccc(C(=O)Nc2ccc(NC(=O)c3ccco3)cc2)cc1 | -9.98% (inactive) |  |
| CC(C)OC(=O)CN1CCN(C2c3ccccc3-c3ccccc32)CC1 |  | 251 nM (active) |
| Cc1cc(C(C#N)c2cccc(Cl)c2)n2ncnc2n1 (centres undefined) | -12.6% (inactive) |  |
| Cc1cccc(C)c1NC(=O)Nc1ccc(S(N)(=O)=O)cc1 | -10.2% [at 11.4 µM] (inactive) |  |
| O=C(/C=C/c1ccc(Cl)cc1)Nc1ccc(N2CCCCC2)cc1 | -1.69% (inactive) |  |
| CS(=O)(=O)N1CCC2(CCCN(C(=O)Nc3cccc(C#N)c3)C2)CC1 | -4% (inactive) |  |
| COCCCNC(=O)C(=O)N/N=C/c1ccc(OCC(=O)Nc2cccc(Cl)c2C)c(OC)c1 | 11% (inactive) |  |
| Cc1cc(Cl)ccc1Oc1ncnc2oc(-c3ccccc3)cc12 | 2.71% (inactive) |  |
| CC(C)=CCC/C(C)=C/CO/N=C1/C[C@@H](O)[C@@H](O)[C@@H]2[C@H]3C(=O)N(c4ccc(F)cc4F)C(=O)[C@@H]3CC[C@H]12 | 6.74% [at 11.4 µM] (inactive) |  |
| Cc1cccc(NC(=S)N/N=C/c2ccc([N+](=O)[O-])s2)c1 | -9.95% (inactive) |  |
| CCOc1cc(NC(=O)c2ccccc2[N+](=O)[O-])c(OCC)cc1NC(=O)CC(C)C | 16.4% (inactive) |  |
| COc1ccc(Cc2nnc(NC(=O)c3ccc(Cl)c([N+](=O)[O-])c3)s2)cc1 | 9.11% (inactive) |  |
| CCOc1ccc(C(=O)Nc2ccccc2N2CCCC2)cc1 |  | 3160 nM (active) |
| OC[C@@H]1O[C@H](n2cnc3c(/C=C(\O)c4ccccc4)ncnc32)[C@H](O)[C@@H]1O | 3.57% [at 11.4 µM] (inactive) |  |
| CC1(C)O[C@H]2[C@@H](O1)[C@@H](On1nnc3ccc(Cl)cc31)O[C@@H]2[C@@H]1COC(C)(C)O1 | -7.25% [at 11.4 µM] (inactive) |  |
| CCOc1ccc(C(CC(=O)O)NC(=O)COc2ccccc2)cc1 (centres undefined) | 29.6% (inactive) |  |
| COc1ccccc1CNc1ccnc(-c2ccccc2OC)n1 |  | 1580 nM (active) |
| Cc1ccc2cc3cc(C(=O)N4CCCCC4C)oc3nc2c1 (centres undefined) | -7.91% (inactive) |  |
| O=C(/C=C/c1ccccc1Cl)NCCN1CCOCC1 | -4.1% (inactive) |  |
| C[N+](C)(CCCCCC[N+](C)(C)CCCN1C(=O)c2cccc3cccc(c23)C1=O)CCCN1C(=O)c2cccc3cccc(c23)C1=O | -5.79% (inactive) |  |

| Structure (SMILES) | activity, negative = inhibition | AC50 |
| --- | --- | --- |
| CN(C)/C=N/c1ncc(C(=O)c2ccc3ccccc3c2)s1 | -19.7% (inactive) |  |
| CCCCCN1CC(O)=C(c2nc(-c3ccc(Cl)cc3)cs2)C1=N | 28.4% (inactive) |  |
| CSc1nc(C2CC2)cc(-c2cccs2)c1C#N | -8.47% (inactive) |  |
| CCc1nnc(NC(=O)CSc2nc(C3CCCCC3)nc3ccccc23)s1 | -17% (inactive) |  |
| CCC1NC(=S)N(C2CCCCC2)C1=O (centres undefined) | 1.35% (inactive) |  |
| Nc1ccc(S(=O)(=O)NC(=O)c2ccccc2)cc1 | 10.2% [at 25.6 µM] (inactive) |  |
| C[C@@H]1O[C@H](O[C@@H]2[C@H](C)O[C@H](O[C@@H]3[C@H](C)O[C@H](O[C@H]4CC[C@]5(C)[C@@H](CC[C@@H]6[C@H]5C[C@@H](O)[C@]5(C)[C@@H](C7=CC(=O)OC7)CC[C@]65O)C4)C[C@@H]3O)C[C@@H]2O)C[C@H](O)[C@@H]1O | 4.5% [at 25.6 µM] (inactive) |  |
| CCNc1ncc2nc(C)c(=O)n(Cc3ccc(F)cc3)c2n1 | -4.78% (inactive) |  |
| Cc1ccccc1C(=O)N1CCN(c2ccc([N+](=O)[O-])c(N3CCOCC3)c2)CC1 | -1% (inactive) |  |
| Cc1noc(C)c1C(=O)N1CCC2(CCCN(Cc3nccs3)C2)CC1 | -12.8% (inactive) |  |
| O=C(Cc1ccccc1)N/N=C\c1ccc(Br)o1 | 9.59% (inactive) |  |
| Cc1ccc2nc(N/N=C/c3ccccc3C#N)nc(-c3ccccc3)c2c1 |  | 1260 nM (active) |
| COc1ccc(Cc2n[nH]c(=O)c3ccccc23)cc1OC | 2.51% (inactive) |  |
| CCC(Sc1nc2cc3c(cc2c(=O)n1Cc1ccco1)OCO3)C(=O)Nc1cccc(OC)c1 (centres undefined) |  | 3160 nM (active) |
| COc1ccc(C(=O)NNC(=O)CSc2nnc(COc3ccc4ccccc4c3)n2C)cc1 | -0.0652% (inactive) |  |
| C[C@H](C[C@H](N)C(=O)O)C(=O)O | 12.6% (inactive) |  |
| CCNc1ncc2nc(CCc3ccccc3)c(=O)n(C3CC3)c2n1 |  | 398 nM (active) |
| Nc1ncnc2c1ncn2C1CCCC1 | 8.79% (inactive) |  |
